# PubChem BioAssay (NCI)
# This is part of a sample that, as a whole, favours compounds with a hit. Of some 83,000 tested, about 20% had one in any assay.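 In brief: 96-well plates, 48 h treatment, single concentration, percent growth endpoint.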 Unmarked numbers belong to inactive results. The source made the active and inactive calls. Rule for the calls: active = growth percent below 10; inactive = the rest.
# Columns and labels:
# Assay in all cases: NCI-60 one-dose screen, 48 h (100 = growth as untreated, 0 = no growth, -100 = all killed)
# Conditions in all cases: 10 µM unless noted
# [1] = tested on: RPMI-8226 leukemia
# [2] = tested on: OVCAR-8 ovarian
# [3] = tested on: OVCAR-5 ovarian
# [4] = tested on: OVCAR-4 ovarian
# [5] = tested on: SK-OV-3 ovarian
# [6] = tested on: OVCAR-3 ovarian
# [7] = tested on: HS 578T breast
# [8] = tested on: NCI/ADR-RES ovarian
# [9] = tested on: IGROV1 ovarian
SMILES,growth [1],growth [2],growth [3],growth [4],growth [5],growth [6],growth [7],growth [8],growth [9]
O=c1c2cccc3c(Nc4ccc(F)cc4)ccc(c32)c2nc3ccccc3n12,57.4%,89.3%,84.8%,76%,101%,94%,73.6%,91.4%,
OC1CC2c3ccccc3C1c1ccccc12 (stereo not drawn),104%,106%,113%,100%,112%,112%,104%,110%,
CCCCCCOc1ccc(C2(Cl)c3ccccc3N(C)c3ccccc32)cc1,47.5%,38.7%,107%,41.3%,60.7%,32.1%,54.7%,52.3%,
O=C1CCC(=O)N1Cc1ccccc1,109%,108%,97.7%,96.9%,113%,102%,102%,89.8%,
COc1cc2c(cc1OC)C1(C)N(CC2)C(=O)OC1(C)C (stereo not drawn),105%,98.4%,,99.5%,107%,114%,98.1%,105%,109%
COC(=O)CCCCCN=Cc1c(O)c(O)c(C(C)C)c2cc(C)c(-c3c(C)cc4c(C(C)C)c(O)c(O)c(C=NCCCCCC(=O)OC)c4c3O)c(O)c12,16.6%,,11.3%,15.5%,24%,15.9%,19.9%,61.8%,25.6%
COc1ccc(-c2cn[nH]c2-c2cc(OC)c3c(c2)OCCO3)cc1,,26.1%,48.1%,73.7%,15.9%,-36.6% (active),3.05% (active),9.78% (active),50.2%
COc1ccc(OC)c(NC(=O)c2cc(S(=O)(=O)N3CCc4ccccc43)ccc2OC)c1,82.6%,75.5%,89.8%,94.2%,92.6%,112%,-43.4% (active),94.3%,-39.9% (active)
CCNCc1ccncc1,98.8%,103%,,97.8%,94.7%,110%,103%,106%,111%
CN(C)c1ccc(-c2ccc(-c3ccc(C(=N)N)cn3)o2)cc1,-43.4% (active),-54.7% (active),-25% (active),-17.3% (active),-24.4% (active),-96.7% (active),-19.7% (active),22.5%,-26.8% (active)
CN(C)C1CCC(NC2=CC(=O)C=CC2=O)CC1 (stereo not drawn),111%,,118%,111%,119%,116%,108%,111%,105%
O=C(C[N+](=O)[O-])c1ccc(Cl)cc1,100%,116%,110%,111%,113%,113%,100%,109%,
COc1ccc(Cl)cc1NC(N)=S,100%,108%,,94.8%,118%,108%,104%,105%,
COc1ccc(/C=C/C(=O)c2ccc(NC(=O)CN3CCN(c4cc5c(cc4F)c(=O)c(C(=O)O)cn5C4CC4)CC3)cc2)cc1,92.6%,99%,105%,101%,114%,118%,94.8%,107%,115%
Cc1ccc2c(c1)C(C)Cc1c(N(C)C)ncnc1N2C (stereo not drawn),32.4%,51%,83.9%,61.1%,35.1%,14%,6.88% (active),28.5%,59.5%
NC(=O)NNC(=O)c1ccccc1,103%,110%,109%,108%,123%,111%,,103%,
Cc1cc(C(=O)O)c(N)c(C)n1,103%,112%,111%,102%,129%,110%,101%,108%,
Cc1cc2c(C(C)C)c(O)c(O)c(C=NCCCCCCC(=O)O)c2c(O)c1-c1c(C)cc2c(C(C)C)c(O)c(O)c(C=NCCCCCCC(=O)O)c2c1O,10.1%,30.6%,55.9%,28.2%,63.7%,25.8%,,67.6%,28.6%
Cc1ccccc1C(=O)c1ccccc1C(=O)O,102%,107%,111%,114%,118%,107%,106%,108%,
CCc1c(C(=O)Nc2ccc3ccccc3c2)[nH]c(C)c1C(C)=O,75.8%,104%,101%,76.7%,99.7%,103%,98.5%,94.8%,108%
